Inconclusive results are not listed. Active and inactive are the calls of the source. Calls follow the shape of the dose curve; as a rule, active = well fitted curve in the direction sought with a large enough effect; inconclusive = small, poorly fitted or top-dose-only effect, or another doubt; inactive = no such curve, though single readings can be large; an effect the other way counts as inactive or inconclusive.

Here are results for five compounds from PubChem BioAssay (NCATS).

One experiment is described as follows: Cell Viability - LYMP2-004 (AID 966). Also: nearly all actives have a fitted effect of over 65% in size. Particulars: LYMP2-004 lymphoblastoid cell viability, qHTS; series mostly up to 92.2 µM. The essentials:
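Human lymphoblastoid cells (2500/well) in complete medium were treated with compounds for 24 hr at 37 C, then intracellular ATP was measured by CellTiter-Glo luminescence. AC50 values came from Hill-equation fits of concentration-response data.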
On the technique in general: Quantitative high-throughput screening tests each substance at several concentrations.
For `CN(C)Cc1ccccc1`, the compound was called inactive.
Still for that read-out and setting: with `COC(C)=O` the entry was “inactive”.
Take `C=Cc1ccccc1`: the result was inactive.
As for `O=C(O)CC(O)(CC(=O)O)C(=O)O`, the compound was classed as inactive.
Same read-out and setting: the value for `CCCCCCCCCC(=O)O` was “inactive”.

A further experiment can be described thus: Cell Viability - LYMP2-005 (AID 967). Conditions: LYMP2-005 lymphoblastoid cell viability; series mostly up to 92.2 µM. The essentials: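 Acute cytotoxicity is scored as a concentration-dependent drop in intracellular ATP in human lymphoblastoid LYMP2-005 cells after 24 h compound treatment. ATP is quantified by luciferase luminescence, and AC50 is derived by Hill-equation modelling.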
As to `CN(C)Cc1ccccc1`, the compound was classed as inactive.
In the case of `COC(C)=O`, the outcome was inactive.
Same read-out and setting: with `O=C(O)CC(O)(CC(=O)O)C(=O)O` the entry was “inactive”; with `CCCCCCCCCC(=O)O`, “inactive”.

The next experiment in a line: Cell Viability - LYMP2-009 (AID 968). Also: nearly all actives have a fitted effect of over 55% in size. Conditions: LYMP2-009 lymphoblastoid cell viability; series mostly up to 92.2 µM.
`CN(C)Cc1ccccc1`: the compound was called inactive.
Still for that read-out and setting: the value for `COC(C)=O` was “inactive”; that for `C=Cc1ccccc1` was “inactive”; that for `O=C(O)CC(O)(CC(=O)O)C(=O)O` was “inactive”.
Still for that read-out and setting: the value for `CCCCCCCCCC(=O)O` was “inactive”.

The next experiment is described as follows: Cell Viability - LYMP2-011 (AID 969). Also: nearly all actives have a fitted effect of over 60% in size. Conditions: LYMP2-011 lymphoblastoid cells viability; series mostly up to 92.2 µM. The essentials: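 Human lymphoblastoid cells (2500/well) were plated in complete medium, preincubated 5 hr at 37 C, then exposed to compounds for 24 hr at 37 C. Intracellular ATP was read by CellTiter-Glo luminescence, and AC50 came from Hill-equation concentration-response fits.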
With `CN(C)Cc1ccccc1`, the compound was called inactive.
Same read-out and setting: the value for `COC(C)=O` was “inactive”.
Same read-out and setting: the value for `C=Cc1ccccc1` was “inactive”.
With `O=C(O)CC(O)(CC(=O)O)C(=O)O`, the compound was classed as inactive.
As for `CCCCCCCCCC(=O)O`, the compound was classed as inactive.

Another experiment in a line: Cell Viability - LYMP2-013 (AID 970). Also: nearly all actives have a fitted effect of over 55% in size. Conditions: LYMP2-013 lymphoblastoid cells viability; series mostly up to 92.2 µM. The essentials: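 Human lymphoblastoid cells, 2500/well, were preincubated 5 hr at 37 C, then treated with compounds for 24 hr at 37 C in complete medium. Intracellular ATP was read by CellTiter-Glo luminescence; AC50 from Hill-equation fits of concentration-response data.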
Take `CN(C)Cc1ccccc1`: the result was inactive.
For the compound `COC(C)=O`, the compound was called inactive.
The same measure, in the same setting: the value for `C=Cc1ccccc1` was “inactive”.
As to `CCCCCCCCCC(=O)O`, the compound was called inactive.

A short description of another experiment: Cell Viability - LYMP2-015 (AID 971). Also: nearly all actives have a fitted effect of over 55% in size. Conditions: LYMP2-015 lymphoblastoid cell viability; series mostly up to 92.2 µM. The gist of the method: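 Human lymphoblastoid cells (2500/well) in complete medium were preincubated 5 hr at 37 C, then compound-treated 24 hr at 37 C. Intracellular ATP was read by CellTiter-Glo luminescence after 30 min at room temperature; AC50 came from Hill-equation concentration-response fits.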
For `CN(C)Cc1ccccc1`, the compound was classed as inactive.
The same measure, in the same setting: the value for `COC(C)=O` was “inactive”; that for `C=Cc1ccccc1` was “inactive”.
As for `CCCCCCCCCC(=O)O`, the call was inactive.

The nature of the next experiment: Cell Viability - LYMP2-017 (AID 972). Also: nearly all actives have a fitted effect of over 55% in size. Particulars: LYMP2-017 lymphoblastoid cell viability; series mostly up to 92.2 µM. The gist of the method: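 Human lymphoblastoid cells (2500/well) were seeded in complete medium, held 5 hr at 37 C, then exposed to compounds for 24 hr at 37 C. Intracellular ATP was read by CellTiter-Glo luminescence after 30 min at room temperature, with AC50 values from Hill-equation fits.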
Consider `CN(C)Cc1ccccc1`, for which the result was inactive.
Same read-out and setting: the value for `COC(C)=O` was “inactive”; that for `C=Cc1ccccc1` was “inactive”.
Still for that read-out and setting: the value for `O=C(O)CC(O)(CC(=O)O)C(=O)O` was “inactive”; that for `CCCCCCCCCC(=O)O` was “inactive”.

A short description of the next experiment: Cell Viability - LYMP2-019 (AID 973). Also: nearly all actives have a fitted effect of over 55% in size. Particulars: LYMP2-019 lymphoblastoid cell line viability; series mostly up to 92.2 µM. The essentials: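 Human lymphoblastoid cells were seeded at 2500 cells/well, preincubated 5 hr at 37 C, then exposed to compounds for 24 hr at 37 C in complete medium. Intracellular ATP was measured by CellTiter-Glo luminescence; AC50 from Hill fits.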
`CN(C)Cc1ccccc1`: the call was inactive.
For the compound `COC(C)=O`, the compound was classed as inactive.
For `C=Cc1ccccc1`, the compound was called inactive.
The same measure, in the same setting: with `CCCCCCCCCC(=O)O` the entry was “inactive”.

Another experiment in a line: Cell Viability - LYMP2-021 (AID 974). Conditions: LYMP2-021 lymphoblastoid cells viability; series mostly up to 92.2 µM. The essentials:
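Human lymphoblastoid cells (2500/well) were preincubated 5 hr at 37 C, then exposed to compounds for 24 hr at 37 C in complete medium. Intracellular ATP was read by CellTiter-Glo luminescence; AC50 came from Hill-equation fits of concentration-response data.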
In the case of `CN(C)Cc1ccccc1`, the outcome was inactive.
On to `COC(C)=O`, for which the outcome was inactive.
Same read-out and setting: the value for `C=Cc1ccccc1` was “inactive”; that for `CCCCCCCCCC(=O)O` was “inactive”.

The nature of another experiment: Cell Viability - LYMP2-023 (AID 975). Particulars: LYMP2-023 lymphoblastoid cell viability; series mostly up to 92.2 µM. The essentials:
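Human lymphoblastoid cells (2500/well) were preincubated 5 hr at 37 C, then exposed to compounds for 24 hr at 37 C in complete medium. Cellular ATP was read by CellTiter-Glo luminescence, and AC50 came from Hill-equation fits.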
On to `CN(C)Cc1ccccc1`, for which the compound was classed as inactive.
On the same count and under the same terms, the value for `COC(C)=O` was “inactive”; that for `C=Cc1ccccc1` was “inactive”.
Still for that read-out and setting: the value for `O=C(O)CC(O)(CC(=O)O)C(=O)O` was “inactive”; that for `CCCCCCCCCC(=O)O` was “inactive”.

The next experiment can be described thus: Cell Viability - LYMP2-025 (AID 976). Particulars: LYMP2-025 lymphoblastoid cell viability; series mostly up to 92.2 µM. The gist of the method: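 Human lymphoblastoid LYMP2-025 cells (2500/well) were pre-incubated 5 hr at 37 C, then treated with compounds for 24 hr at 37 C in complete medium. Viability was read as intracellular ATP by CellTiter-Glo luminescence; AC50 from Hill fits.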
For `CN(C)Cc1ccccc1`, the result was inactive.
For `COC(C)=O`, the call was inactive.
Same read-out and setting: the value for `C=Cc1ccccc1` was “inactive”; that for `O=C(O)CC(O)(CC(=O)O)C(=O)O` was “inactive”.
The same measure, in the same setting: with `CCCCCCCCCC(=O)O` the entry was “inactive”.

The nature of the next experiment: Cell Viability - LYMP2-002 (AID 977).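 Also: compound exposure lasted 24 h at 37 °C.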 Conditions: LYMP2-002 lymphoblastoid cell viability, qHTS; series mostly up to 92.2 µM. The essentials:
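Human lymphoblastoid LYMP2-002 cells, 2500 per well, exposed to compounds for 24 h at 37 C in complete medium; viability read as intracellular ATP by CellTiter-Glo luminescence, AC50 from Hill fits.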
Regarding `CN(C)Cc1ccccc1`, the compound was called inactive.
`COC(C)=O`: the call was inactive.
On the same count and under the same terms, with `C=Cc1ccccc1` the entry was “inactive”.
Still for that read-out and setting: the value for `O=C(O)CC(O)(CC(=O)O)C(=O)O` was “inactive”.
On the same count and under the same terms, with `CCCCCCCCCC(=O)O` the entry was “inactive”.

The nature of another experiment: Cell Viability - LYMP2-006 (AID 978). Also: nearly all actives have a fitted effect of over 60% in size. Particulars: LYMP2-006 lymphoblastoid cell viability, qHTS; series mostly up to 92.2 µM. The essentials: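 Cells are seeded at 2500 per well and rested 5 hr at 37 C. Compounds are added across a concentration series for 24 hr at 37 C, after which ATP is quantified by luciferase luminescence.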
`CN(C)Cc1ccccc1`: the compound was classed as inactive.
Same read-out and setting: the value for `COC(C)=O` was “inactive”; that for `C=Cc1ccccc1` was “inactive”; that for `O=C(O)CC(O)(CC(=O)O)C(=O)O` was “inactive”.
On the same count and under the same terms, the value for `CCCCCCCCCC(=O)O` was “inactive”.

The next experiment is described as follows: Cell Viability - LYMP2-007 (AID 979).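 Also: cells exposed to compound for 24 h before reading; nearly all actives have a fitted effect of over 60% in size.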 Conditions: LYMP2-007 lymphoblastoid cell viability; series mostly up to 92.2 µM. The essentials: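 Human lymphoblastoid cells (2500/well) were plated in complete medium, incubated 5 hr at 37 C, then exposed to compounds for 24 hr at 37 C. Intracellular ATP was read by CellTiter-Glo luminescence after 30 min at room temperature; AC50 from Hill fits.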
For the compound `CN(C)Cc1ccccc1`, the call was inactive.
In the case of `COC(C)=O`, the compound was classed as inactive.
The same measure, in the same setting: with `C=Cc1ccccc1` the entry was “inactive”; with `CCCCCCCCCC(=O)O`, “inactive”.

The next experiment is described as follows: Cell Viability - LYMP2-008 (AID 980). Also: nearly all actives have a fitted effect of over 60% in size. Conditions: LYMP2-008 lymphoblastoid cell viability, qHTS; series mostly up to 92.2 µM. The essentials: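 Human lymphoblastoid cells (2500/well) were plated, held 5 hr at 37 C, then exposed to compounds for 24 hr at 37 C in complete medium. Intracellular ATP was read by CellTiter-Glo luminescence; AC50 from Hill-fitted concentration-response.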
As for `CN(C)Cc1ccccc1`, the compound was classed as inactive.
As for `COC(C)=O`, the compound was called inactive.
Still for that read-out and setting: with `C=Cc1ccccc1` the entry was “inactive”; with `CCCCCCCCCC(=O)O`, “inactive”.

The nature of the next experiment: Cell Viability - LYMP2-010 (AID 981). Also: nearly all actives have a fitted effect of over 55% in size. Particulars: LYMP2-010 lymphoblastoid cell viability, qHTS; series mostly up to 92.2 µM. The essentials:
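Human lymphoblastoid LYMP2-010 cells (2500/well) were preincubated 5 hr at 37 C, then exposed to compounds for 24 hr at 37 C in complete medium. Intracellular ATP was measured by CellTiter-Glo luminescence after 30 min at room temperature; AC50 from Hill-fitted concentration-response.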
As for `CN(C)Cc1ccccc1`, the result was inactive.
Still for that read-out and setting: the value for `COC(C)=O` was “inactive”; that for `C=Cc1ccccc1` was “inactive”; that for `CCCCCCCCCC(=O)O` was “inactive”.

The nature of a further experiment: Cell Viability - LYMP2-012 (AID 982). Conditions: LYMP2-012 lymphoblastoid cell viability qHTS; series mostly up to 92.2 µM.
Regarding `CN(C)Cc1ccccc1`, the call was inactive.
The same measure, in the same setting: with `COC(C)=O` the entry was “inactive”.
Same read-out and setting: with `O=C(O)CC(O)(CC(=O)O)C(=O)O` the entry was “inactive”; with `CCCCCCCCCC(=O)O`, “inactive”.

A further experiment is described as follows: Cell Viability - LYMP2-014 (AID 983). Also: nearly all actives have a fitted effect of over 50% in size. Conditions: LYMP2-014 lymphoblastoid cells, viability qHTS; series mostly up to 92.2 µM. The essentials:
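Human lymphoblastoid cells (2500/well) were pre-incubated 5 hr at 37 C, then exposed to compounds in complete medium for 24 hr at 37 C. Intracellular ATP was read by CellTiter-Glo luminescence after 30 min at room temperature; AC50 from Hill fits.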
As to `CN(C)Cc1ccccc1`, the result was inactive.
Same read-out and setting: with `COC(C)=O` the entry was “inactive”.
Same read-out and setting: the value for `O=C(O)CC(O)(CC(=O)O)C(=O)O` was “inactive”.
On the same count and under the same terms, with `CCCCCCCCCC(=O)O` the entry was “inactive”.

A short description of the next experiment: Cell Viability - LYMP2-016 (AID 984). Also: nearly all actives have a fitted effect of over 55% in size. Conditions: LYMP2-016 lymphoblastoid cell viability, qHTS; series mostly up to 92.2 µM. The essentials: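 Cells were seeded at 2500 per well and rested 5 hr before a 24 hr compound exposure at 37 C. Viability was then gauged as cellular ATP by luciferase luminescence, with AC50 values fitted to the Hill equation.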
Consider `CN(C)Cc1ccccc1`, for which the call was inactive.
On the same count and under the same terms, with `COC(C)=O` the entry was “inactive”; with `C=Cc1ccccc1`, “inactive”.
With `O=C(O)CC(O)(CC(=O)O)C(=O)O`, the result was inactive.
The same measure, in the same setting: the value for `CCCCCCCCCC(=O)O` was “inactive”.

The next experiment in a line: Cell Viability - LYMP2-018 (AID 985). Also: nearly all actives have a fitted effect of over 50% in size. Particulars: LYMP2-018 lymphoblastoid cells, viability (qHTS); series mostly up to 92.2 µM. The essentials:
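Human lymphoblastoid cells (2500/well) were pre-incubated 5 hr at 37 C, then exposed to compounds for 24 hr at 37 C in complete medium. Viability was read as intracellular ATP by CellTiter-Glo luminescence; AC50 values came from Hill-equation fits.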
`CN(C)Cc1ccccc1`: the outcome was inactive.
On the same count and under the same terms, the value for `COC(C)=O` was “inactive”; that for `C=Cc1ccccc1` was “inactive”; that for `O=C(O)CC(O)(CC(=O)O)C(=O)O` was “inactive”.
For the compound `CCCCCCCCCC(=O)O`, the compound was classed as inactive.
